First the molecules themselves.
B1: ENSMUSG00000061578.897|Ksr2|214:218 (ssRNA)
RNA: GGGAGUUCUACAGUCCGACGAUCGCUUCGAUAUCCGCAUGCUAUCCUGGGACACUACCCAAACCCUAGCACUCUCCCAGUGACUCUCCUAUGAGUACAUAUGCCAUCCUGCUUCCUUUGUGGCAAAACCCUGGGUCACCCAGAGACAGAUUUCCCAGAAUCCCUGGGCCACUUCUCAAUUCUACCCAUGACAGACAUGUCCCAUCCAUGAGCCCAGAUAGUCAAAGACUUCAGCACAAGGGUGUUUAGAGUAGGCACACACGAAGUAUCAAUAAGGUUAUUGAGAUGAGGAUUUAGAAAGAUCCUCUUGCGGUCGCACUAGUGUGGAAUUCUCGGGUGUCAAGG
B2: ENSMUSG00000090935.723|Synj2bp (ssRNA)
RNA: GGGAGUUCUACAGUCCGACGAUCGCUUCGAUAUCCGCAUGCUAAACAUUGUUUUAUUCCUAGGUGCUCAGGACAGACUGAUCAACCUCCAGUAACAUAUGUGGUUAGUAAGUGCUUCAGCUUGUGUAGCCAUUAAUAACCAAGUCAUAGGAUUGUGAAUCUAAAAUACUCCUGGGUAAAAUUUGUAUUAGAAUGGAAAAAAAAAUGAGGGUCAGAAAGGUGAGCUAACUUCAAGUUAGAUACUCCCCUCUAUUUUGGUCUCAAAUUUGUUUUAGUGUGUCCACAACAUGAAAACAUACAAAAACUCUUGCGGUCGCACUAGUGUGGAAUUCUCGGGUGUCAAGG
B3: ENSMUSG00000058297.523|Spock2 (ssRNA)
RNA: GGGAGUUCUACAGUCCGACGAUCGCUUCGAUAUCCGCAUGCUAUGGGUGGGCACAGGUCUGCCUUGCUCCAGCCCCCUCCCUUGGUUUCUGUUGGUACCCAUUUGGCUUUUAUCUGCUUUCUGCUUCACCACUAAGUGCGUAGGUGGGGUCUUUUGAUAUCGGCUCCCCAAAGCCCAAGCCCACAGCCCUAGGAGAGAACCAGGGGCCCAUCUUUGACACCUGGGCCAUCACGAGCCCUCCCGCCUGCAGUUGUCCUAGGGAAAGACCUGGGGGUGCAAAAGGAGAUUCAAGACAUCCGUACCCUCUUGCGGUCGCACUAGUGUGGAAUUCUCGGGUGUCAAGG
B4: ENSMUSG00000004113.207|Cacna1b|52:56;242:246 (ssRNA)
RNA: GGGAGUUCUACAGUCCGACGAUCGCUUCGAUAUCCGCAUGCUAAGGAAGCAUCGGGUGGAUUGGGUGGGAGCUGCUCAGAGCAGCACGGGGGCUACACACUUAGGGACAUUGACAGUGUCCAUCAGCAUGUCAGAGAAGCAGCUGUAGUGCCCGUGUUUCUCCCUGAGUCAUGGGUUCUGAAGAAGCCAGAGCGGCACAAUGCGUGCUUGCAUGAGGCACUUUCAGCCUUUUUAAAUCUGACUCUCAGGGAUGGGAUGCCUGCCAAGUAGGGUGUAAUCUCUGUACACAUUUUAAAACAACAACUCUUGCGGUCGCACUAGUGUGGAAUUCUCGGGUGUCAAGG
B5: ENSMUSG00000032194.344|Kank2 (ssRNA)
RNA: GGGAGUUCUACAGUCCGACGAUCGCUUCGAUAUCCGCAUGCUAAACACCCACCAGUCUCUCCUCUCCUUCCCGCUAUACUCCAGUUUUCUUUCUACUCUGUGACCACGGUACAUCCAUGAAGACAGUGUUACACGUAAAUGAAGUAUUCUUUUCUUGUAAUCAUAUUUUAGAAAGUAAAAGGACUUAAUAAAGCUACAAAUAAAAACAUUGCCUCGUGUCUGUUUGUUCUCCUUCUUUUUAGGCUAGCCUUGAACUCCUGAUCCUCCUGCCUUCCAUCUCCCAAGUGCUGGGAUGACAGGCACCUCUUGCGGUCGCACUAGUGUGGAAUUCUCGGGUGUCAAGG
B6: ENSMUSG00000004113.341|Cacna1b|1:8;11:16 (ssRNA)
RNA: GGGAGUUCUACAGUCCGACGAUCGCUUCGAUAUCCGCAUGCUACACACACAAGCACACAUCAGCAAGUGGCUAUUGUCAACCAUAGGGCUAUGCAACAAAAGACACAUUACUAGAAACAAAACACAAGACCACCACUUGGUCUAGGGUUUCAGCAUGAUUGUGACCAAACCUUUUAUAGAAUUUCCUUAUACAAAGGCACAAUACCCUGAAACUUUAACAGAGUAUUUUAUUCCAGUAGGGUAAAAUUAAACGGGACUCUUGGACUGCGCAUGUGACUGCACCCACGUUGCAACAGAGAAGGACUCUUGCGGUCGCACUAGUGUGGAAUUCUCGGGUGUCAAGG
B7: ENSMUSG00000061578.75|Ksr2 (ssRNA)
RNA: GGGAGUUCUACAGUCCGACGAUCGCUUCGAUAUCCGCAUGCUAAUGGAACCAGAAACAAUACACCUGCUCCGUUGUCAAGGCUUCUAGGCCAAGGUCAGGGUAGGGAGGUGGGGUGGGUUAAACUUGCAAACAUCUGAUUUUAGAGGUCCCAUUCCAAGAUGGAAGUCACCGGUUGCCGCUGAGCACACAAUUCUGAAGGACAGUAGGCAGUCCUGCAGGUCUUUUUUAGCACAGGGCCUCUCUGGGGACCAGUCCCUGGCCUUCACCCUUCUCCCAUUUUGUAAGAACACUGUUCUAACUCACUCUUGCGGUCGCACUAGUGUGGAAUUCUCGGGUGUCAAGG
B8: ENSMUSG00000034801.114|Sos2 (ssRNA)
RNA: GGGAGUUCUACAGUCCGACGAUCGCUUCGAUAUCCGCAUGCUACCCCAGGUGAUCAGCAGCAUUGCUUCCUCGGCUCCCCAGUGCUGCCCUAGGCCAGUAUAAAGACUCUGUAUUGCACUGUAGACUCUGCUAGCAGACGGCACUGAGAGGAGCCAGCGCUCGAGGGCGUUCUCACGCCUGACUGAUAGAUACCUUUUUAGGGUGAUGAACUUACACAGAUGCAGAAGAUAUGGGGUGGUGGUCCUGGGUUUUAACCCUCUGACCGUCUUCUAGCUUCUAAUUUUGUUUGGUUUUUACAUCUACUCUUGCGGUCGCACUAGUGUGGAAUUCUCGGGUGUCAAGG

In all, about 9,900 sequences were measured (“r (bound/input frequency ratio)”: median about 0.7, highest 2% from about 6.5 on). This excerpt belongs to a sample that is enriched for the highest values.

Sequence of TDP-43 (Q13148 whole entry): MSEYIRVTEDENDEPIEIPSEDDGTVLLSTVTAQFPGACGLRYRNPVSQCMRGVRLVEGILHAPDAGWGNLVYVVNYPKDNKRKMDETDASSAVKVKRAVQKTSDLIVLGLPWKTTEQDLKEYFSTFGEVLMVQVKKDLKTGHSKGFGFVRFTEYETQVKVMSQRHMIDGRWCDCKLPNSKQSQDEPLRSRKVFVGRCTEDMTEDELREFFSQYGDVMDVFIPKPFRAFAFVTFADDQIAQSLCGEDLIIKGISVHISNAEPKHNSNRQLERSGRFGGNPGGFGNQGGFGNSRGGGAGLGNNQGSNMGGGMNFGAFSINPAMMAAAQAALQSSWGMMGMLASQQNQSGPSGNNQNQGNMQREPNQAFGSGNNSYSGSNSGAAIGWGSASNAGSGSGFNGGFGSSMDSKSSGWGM

This experiment addresses TDP-43 (Homo sapiens, UniProt Q13148 1-414). Nature of the experiment: RNA Bind-n-Seq with designed 260-mer pool; 25 mM Tris-HCl, 150 mM KCl, 3 mM MgCl2, BSA (printed 500 mg/mL), 20 units/mL SUPERase IN; pH not stated; 500 nM RNA pool, 1 h, 4 C; TDP-43 5, 50, 500 nM; high values mean tight binding. To be noted: protein: recombinant; tags: SBP (GST cleaved off with PreScission; pGEX-GST-SBP). Put shortly: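 Streptavidin beads captured recombinant SBP-tagged TDP-43 at 5, 50 or 500 nM, and the beads were incubated for 1 h at 4 °C with 500 nM of an in vitro-transcribed pool of 260-nt 3′ UTR oligos in 25 mM Tris-HCl, 150 mM KCl, 3 mM MgCl2, BSA and SUPERase IN. After washing, bound RNA was eluted with biotin, reverse transcribed, PCR-amplified and sequenced. Binding is reported as R, the mapped-read-normalized abundance of each oligo in the bound sample divided by its abundance in the input. Two independent protein batches served as duplicates.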
Turning to B1, the binding signal was 0.295 R (bound/input frequency ratio).
With B2 the figure was 0.199 R (bound/input frequency ratio); with B3, 0.928 R (bound/input frequency ratio); with B4, 0.888 R (bound/input frequency ratio).
With B5 the figure was 0.585 R (bound/input frequency ratio); with B6, 0.234 R (bound/input frequency ratio).
With B7 the figure was 0.151 R (bound/input frequency ratio); with B8, 0.44 R (bound/input frequency ratio).

The values are drawn from publication PMC12864922, “TDP-43 directly inhibits mRNA accumulation in neurites through modulation of mRNA stability”.
